# Screen size: about 3,200 compounds; about 300 (9.4%) showed activity. The full list was thinned out, with actives kept by preference.
# Tested on: A673/TR/shEF
# Experiment: cell viability (LOESS-normalised, relative to median of negative controls) (log2 ratio); higher = more viable cells (less compound effect), active = hit call of the paper (over 3 MAD below the median)
# Settings: treatment time: 72 h
# Procedure, shortened: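 A673/TR/shEF Ewing sarcoma cells (1,500 per well, 384-well plates) were grown with or without doxycycline to induce EWS-FLI1 shRNA knockdown, starting 24 h before compounds. Library compounds at two or more concentrations, with DMSO controls, were added for three days. Cell viability was read by CellTiter-Glo luminescence on an Envision reader, then LOESS-corrected per plate, divided by the median of negative controls and log2-transformed. Hits were wells at least three median absolute deviations from the median of all screened wells.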
# [1] = 0.25 µM, library screen: screen1, EWS-FLI1 expression: high (no doxycycline)
# [2] = 0.25 µM, library screen: screen1, EWS-FLI1 expression: low (doxycycline-induced shRNA knockdown)
# [3] = 2.5 µM, library screen: screen1, EWS-FLI1 expression: high (no doxycycline)
# [4] = 2.5 µM, library screen: screen1, EWS-FLI1 expression: low (doxycycline-induced shRNA knockdown)
# [5] = 0.25 µM, library screen: screen2, EWS-FLI1 expression: high (no doxycycline)
# [6] = 0.25 µM, library screen: screen2, EWS-FLI1 expression: low (doxycycline-induced shRNA knockdown)
# [7] = 2.5 µM, library screen: screen2, EWS-FLI1 expression: high (no doxycycline)
# [8] = 2.5 µM, library screen: screen2, EWS-FLI1 expression: low (doxycycline-induced shRNA knockdown)
# [9] = 0.103 µM, library screen: screen3, EWS-FLI1 expression: high (no doxycycline)
# [10] = 0.103 µM, library screen: screen3, EWS-FLI1 expression: low (doxycycline-induced shRNA knockdown)
# [11] = 0.308 µM, library screen: screen3, EWS-FLI1 expression: high (no doxycycline)
# [12] = 0.308 µM, library screen: screen3, EWS-FLI1 expression: low (doxycycline-induced shRNA knockdown)
# [13] = 0.926 µM, library screen: screen3, EWS-FLI1 expression: high (no doxycycline)
# [14] = 0.926 µM, library screen: screen3, EWS-FLI1 expression: low (doxycycline-induced shRNA knockdown)
# [15] = 2.8 µM, library screen: screen3, EWS-FLI1 expression: high (no doxycycline)
# [16] = 2.8 µM, library screen: screen3, EWS-FLI1 expression: low (doxycycline-induced shRNA knockdown)
# [17] = 8.3 µM, library screen: screen3, EWS-FLI1 expression: high (no doxycycline)
# [18] = 8.3 µM, library screen: screen3, EWS-FLI1 expression: low (doxycycline-induced shRNA knockdown)
# [19] = 25 µM, library screen: screen3, EWS-FLI1 expression: high (no doxycycline)
# [20] = 25 µM, library screen: screen3, EWS-FLI1 expression: low (doxycycline-induced shRNA knockdown)
# [21] = 0.025 µM, library screen: screen1, EWS-FLI1 expression: high (no doxycycline)
# [22] = 0.025 µM, library screen: screen1, EWS-FLI1 expression: low (doxycycline-induced shRNA knockdown)
# [23] = 25 µM, library screen: screen1, EWS-FLI1 expression: high (no doxycycline)
# [24] = 25 µM, library screen: screen1, EWS-FLI1 expression: low (doxycycline-induced shRNA knockdown)
smiles,measurement,setting,value
COC(=O)C[C@H]1C(C)(C)[C@@H](OC(C)=O)[C@@H]2CC3C4CC(=O)O[C@@H](c5ccoc5)[C@]4(C)CCC3[C@@]1(C)C2=O (stereo partly drawn),cell viability (log2),[1],0.0705 (inactive)
same,cell viability (log2),[2],0.0161 (inactive)
same,cell viability (log2),[3],0.14 (inactive)
same,cell viability (log2),[4],0.112 (inactive)
C=C1CCC(=O)C(C)CCC2C1CC2(C)C (stereo not drawn),cell viability (log2),[1],0.0584 (inactive)
same,cell viability (log2),[2],-0.00925 (inactive)
same,cell viability (log2),[3],0.119 (inactive)
same,cell viability (log2),[4],-0.105 (inactive)
COc1ccc(-c2oc3cc(O[C@@H]4O[C@H](CO)[C@@H](O)[C@H](O)[C@H]4O)c(OC)c(O)c3c(=O)c2OC)cc1O,cell viability (log2),[1],0.0438 (inactive)
same,cell viability (log2),[2],0.127 (inactive)
same,cell viability (log2),[3],0.0949 (inactive)
same,cell viability (log2),[4],0.0982 (inactive)
O=C(O)C1CN(CCCP(=O)(O)O)CCN1 (stereo not drawn),cell viability (log2),[5],0.0853 (inactive)
same,cell viability (log2),[6],0.0707 (inactive)
same,cell viability (log2),[7],0.0988 (inactive)
same,cell viability (log2),[8],0.109 (inactive)
Cc1cccc(C)c1NC(=O)C[N+](C)(C)C,cell viability (log2),[5],0.174 (inactive)
same,cell viability (log2),[6],0.0998 (inactive)
same,cell viability (log2),[7],0.0786 (inactive)
same,cell viability (log2),[8],0.0656 (inactive)
CCN(CC)CC(=O)Nc1c(C)cccc1C,cell viability (log2),[9],0.148 (inactive)
same,cell viability (log2),[10],0.0138 (inactive)
same,cell viability (log2),[1],0.147 (inactive)
same,cell viability (log2),[2],0.00307 (inactive)
same,cell viability (log2),[5],0.111 (inactive)
same,cell viability (log2),[6],0.106 (inactive)
same,cell viability (log2),[11],0.0507 (inactive)
same,cell viability (log2),[12],0.127 (inactive)
same,cell viability (log2),[13],0.13 (inactive)
same,cell viability (log2),[14],0.0501 (inactive)
same,cell viability (log2),[3],0.157 (inactive)
same,cell viability (log2),[4],0.131 (inactive)
same,cell viability (log2),[7],0.0975 (inactive)
same,cell viability (log2),[8],0.0477 (inactive)
same,cell viability (log2),[15],0.00489 (inactive)
same,cell viability (log2),[16],0.0234 (inactive)
same,cell viability (log2),[17],0.0246 (inactive)
same,cell viability (log2),[18],0.018 (inactive)
same,cell viability (log2),[19],-0.278 (active)
same,cell viability (log2),[20],0.0253 (inactive)
CC[N+](CC)(CC)CC(=O)Nc1c(C)cccc1C,cell viability (log2),[5],0.105 (inactive)
same,cell viability (log2),[6],0.169 (inactive)
same,cell viability (log2),[7],0.0372 (inactive)
same,cell viability (log2),[8],0.0518 (inactive)
Cc1cc(=O)c2c(O)c3c(cc2o1)OCC(C)CC3 (stereo not drawn),cell viability (log2),[1],0.0148 (inactive)
same,cell viability (log2),[2],0.14 (inactive)
same,cell viability (log2),[3],0.0878 (inactive)
same,cell viability (log2),[4],0.127 (inactive)
Cc1nc(-c2ccc(NC(=O)c3ccccc3)cc2)cs1,cell viability (log2),[1],0.118 (inactive)
same,cell viability (log2),[2],0.115 (inactive)
same,cell viability (log2),[3],0.0995 (inactive)
same,cell viability (log2),[4],0.089 (inactive)
C[C@]12CC[C@@H](O)C[C@H]1CC[C@@H]1[C@@H]2C(=O)C[C@@]2(C)[C@H]1CC[C@]2(O)C(=O)CO,cell viability (log2),[1],0.162 (inactive)
same,cell viability (log2),[2],0.116 (inactive)
same,cell viability (log2),[3],0.185 (inactive)
same,cell viability (log2),[4],0.0107 (inactive)
Cc1ccc(NC(=O)c2cccc(N(C)C)c2)cc1NC(=O)c1ccc(O)cc1,cell viability (log2),[21],0.191 (inactive)
same,cell viability (log2),[22],-0.0357 (inactive)
same,cell viability (log2),[1],0.277
same,cell viability (log2),[2],0.139 (inactive)
same,cell viability (log2),[3],-0.147 (active)
same,cell viability (log2),[4],0.168 (inactive)
same,cell viability (log2),[23],-0.322 (active)
same,cell viability (log2),[24],0.196 (inactive)
COC(=O)c1c(C)cc(OC(=O)c2c(C)cc(O)c(CO)c2O)c(C)c1O,cell viability (log2),[1],0.129 (inactive)
same,cell viability (log2),[2],0.0318 (inactive)
same,cell viability (log2),[3],0.139 (inactive)
same,cell viability (log2),[4],0.0883 (inactive)
CC(=O)Nc1cccc(O)c1,cell viability (log2),[1],0.142 (inactive)
same,cell viability (log2),[2],0.0568 (inactive)
same,cell viability (log2),[3],0.211 (inactive)
same,cell viability (log2),[4],-0.0215 (inactive)
CC1(C)Oc2ccc3ccc(=O)oc3c2C[C@H]1O,cell viability (log2),[1],0.0366 (inactive)
same,cell viability (log2),[2],-0.00203 (inactive)
same,cell viability (log2),[3],0.0909 (inactive)
same,cell viability (log2),[4],0.0204 (inactive)
Nn1c(SCC(=O)c2ccc(Cl)cc2)nc2ccccc2c1=O,cell viability (log2),[1],0.102 (inactive)
same,cell viability (log2),[2],0.0418 (inactive)
same,cell viability (log2),[3],0.24 (inactive)
same,cell viability (log2),[4],0.000811 (inactive)
CN=C(N)NCCCC(N)C(=O)O (stereo not drawn),cell viability (log2),[1],0.0723 (inactive)
same,cell viability (log2),[2],0.0246 (inactive)
same,cell viability (log2),[3],-0.0207 (inactive)
same,cell viability (log2),[4],-0.0108 (inactive)
NC[C@@H]1O[C@H](O[C@H]2[C@@H](O)[C@H](O[C@@H]3[C@@H](O)[C@H](N)C[C@H](N)[C@H]3O[C@H]3O[C@H](CO)[C@@H](O)C[C@H]3N)O[C@@H]2CO)[C@H](N)[C@@H](O)[C@@H]1O[C@H]1O[C@H](CO)[C@@H](O)[C@H](O)[C@@H]1O,cell viability (log2),[1],0.156 (inactive)
same,cell viability (log2),[2],0.0397 (inactive)
same,cell viability (log2),[3],0.0315 (inactive)
same,cell viability (log2),[4],0.0591 (inactive)
CC(C)=CCCC(C)(O)C1CC=C(C)CC1 (stereo not drawn),cell viability (log2),[1],0.0431 (inactive)
same,cell viability (log2),[2],-0.0174 (inactive)
same,cell viability (log2),[3],0.0996 (inactive)
same,cell viability (log2),[4],0.0501 (inactive)
CC1(C)C(=O)C=C[C@]2(C)C3CC[C@@]4(C)[C@H](c5ccoc5)OC(=O)[C@H]5O[C@]54[C@]3(C)C(=O)C[C@@H]12 (stereo partly drawn),cell viability (log2),[1],0.0539 (inactive)
same,cell viability (log2),[2],0.0813 (inactive)
same,cell viability (log2),[3],0.0765 (inactive)
same,cell viability (log2),[4],0.119 (inactive)
Cc1cc(=O)oc2cc(O)ccc12,cell viability (log2),[1],0.129 (inactive)
same,cell viability (log2),[2],0.0733 (inactive)
same,cell viability (log2),[3],0.103 (inactive)
same,cell viability (log2),[4],-0.0344 (inactive)
Cc1cc(=O)oc2cc(O)c(O)cc12,cell viability (log2),[1],-0.0238 (inactive)
same,cell viability (log2),[2],0.0536 (inactive)
same,cell viability (log2),[3],0.00784 (inactive)
same,cell viability (log2),[4],0.0751 (inactive)
Cc1cc(=O)oc2c(O)c(O)ccc12,cell viability (log2),[1],-0.0965 (active)
same,cell viability (log2),[2],-0.0218 (inactive)
same,cell viability (log2),[3],0.0459 (inactive)
same,cell viability (log2),[4],0.107 (inactive)
N#CC1=C(N)Oc2cc(N)ccc2C1c1ccc(OCc2ccccc2)cc1 (stereo not drawn),cell viability (log2),[1],0.04 (inactive)
same,cell viability (log2),[2],0.0479 (inactive)
same,cell viability (log2),[3],0.099 (inactive)
same,cell viability (log2),[4],0.204 (inactive)
CC(C)C[C@H](N)CSSC[C@@H](N)CC(C)C,cell viability (log2),[5],0.107 (inactive)
same,cell viability (log2),[6],0.1 (inactive)
same,cell viability (log2),[7],0.104 (inactive)
same,cell viability (log2),[8],0.0902 (inactive)
CCCCOCCOC(=O)CCCOc1ccc(Cl)cc1Cl,cell viability (log2),[1],0.0256 (inactive)
same,cell viability (log2),[2],0.038 (inactive)
same,cell viability (log2),[3],0.0946 (inactive)
same,cell viability (log2),[4],0.127 (inactive)
CN(C)CCCn1cc(C2=C(c3c[nH]c4ccccc34)C(=O)NC2=O)c2ccccc21,cell viability (log2),[21],0.176 (inactive)
same,cell viability (log2),[22],0.147 (inactive)
same,cell viability (log2),[1],0.197 (inactive)
same,cell viability (log2),[2],0.193 (inactive)
same,cell viability (log2),[3],-0.136 (active)
same,cell viability (log2),[4],0.291
same,cell viability (log2),[23],-0.422 (active)
same,cell viability (log2),[24],0.0609 (inactive)
Cn1cc(C2=C(c3cn(CCCSC(=N)N)c4ccccc34)C(=O)NC2=O)c2ccccc21,cell viability (log2),[21],0.0502 (inactive)
same,cell viability (log2),[22],0.0613 (inactive)
same,cell viability (log2),[1],-0.0731 (inactive)
same,cell viability (log2),[2],0.0259 (inactive)
same,cell viability (log2),[3],-1.27 (active)
same,cell viability (log2),[4],-0.615 (active)
same,cell viability (log2),[23],-4.25 (active)
same,cell viability (log2),[24],-2.05 (active)
Cn1cc(C2=C(c3ccc(Cl)cc3Cl)C(=O)NC2=O)c2ccccc21,cell viability (log2),[9],0.039 (inactive)
same,cell viability (log2),[10],0.0193 (inactive)
same,cell viability (log2),[11],0.0253 (inactive)
same,cell viability (log2),[12],0.0244 (inactive)
same,cell viability (log2),[13],0.0632 (inactive)
same,cell viability (log2),[14],0.00111 (inactive)
same,cell viability (log2),[15],0.0516 (inactive)
same,cell viability (log2),[16],-0.00589 (inactive)
same,cell viability (log2),[17],0.0741 (inactive)
same,cell viability (log2),[18],0.0603 (inactive)
same,cell viability (log2),[19],0.04 (inactive)
same,cell viability (log2),[20],0.0754 (inactive)
